In PubChem BioAssay (Tox21):
Values without a mark were called inactive. Results filed as inconclusive are left out. Entries that show only a call come without a potency. Calls of active or inactive are those of the source. Unless noted, calls follow the shape of the dose curve; as a rule, active = well fitted curve in the direction sought with a large enough effect in the repeat runs; inconclusive = weak or mixed curves; inactive = no such curve, though single readings can be large; an effect the other way counts as inactive or inconclusive.

What was measured:
[1] = qHTS assay for small molecules that induce genotoxicity in human embryonic kidney cells expressing luciferase-tagged ATAD5 (AID 651632); also: nearly all actives have a fitted effect of over 15% in size; also: potency is read from the fitted curve at half-maximal effect
Method in brief: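 Luminescent reporter readout, HEK293T ATAD5-luc line: 16 hr drug exposure (37C, 5% CO2) followed by Amplite, 30 min RT.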

[2] = qHTS assay for small molecule agonists of the p53 signaling pathway - cell viability (AID 651633; calls by dose curve;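 also: p53RE-bla HCT reporter cells with a stable beta-lactamase p53 reporter; series mostly up to about 83 µM; nearly all actives have a fitted effect of over 30% in size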)
Method in brief: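 p53RE-bla cells, seeded at 4,000 per well and rested 5 h at 37 C/5% CO2, received compounds in DMSO for 16 h at 37 C. CellTiter-Glo was then added, and luminescence was read after 30 min at room temperature to gauge cytotoxicity.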

[3] = qHTS assay for small molecules that induce genotoxicity in human embryonic kidney cells expressing luciferase-tagged ATAD5 - cell viability (AID 651634; calls by dose curve; also: nearly all actives have a fitted effect of over 25% in size)
Method in brief: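 Viability read: CellTiter-Fluor fluorescence, 30 min at 37C. Cells: HEK293T, luciferase-tagged ATAD5. Exposure: 15.5 hr, 37C, 5% CO2, compound or DMSO vehicle.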

[4] = qHTS assay for small molecule disruptors of the mitochondrial membrane potential - cell viability (AID 720634; calls by dose curve;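 also: human HepG2 liver cancer cells; series mostly up to about 83 µM; nearly all actives have a fitted effect of over 20% in size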)
Method in brief: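 HepG2, 1 hr compound, 37 C. ATP luminescence via CellTiter-Glo, 30 min RT, same well as m-MPI.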

[5] = qHTS assay to test for compound auto fluorescence at 590 nm (red) in HepG2 cells (AID 720674)
Method in brief: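 Rose Bengal sodium served as the red fluorophore standard. HepG2 monolayers (overnight attachment, MEM with 10% FBS) were exposed to test compounds for 1 hr at 37 C and read at Ex 540/Em 590 nm.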

[6] = qHTS assay to test for compound auto fluorescence at 460 nm (blue) in HEK293 cells (AID 720678)
Method in brief: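 HEK293, 2,000 cells/well, 10% dialyzed FBS; attach 4-5 hr 37C; pin compound or DMSO; o/n 37C/5% CO2; fluorescence 405/460 nm; triamterene-equivalent units.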

[7] = qHTS assay to test for compound auto fluorescence at 590 nm (red) in HEK293 cells (AID 720679)
Method in brief: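 Intensity at 540nm excitation and 590nm emission is reported as Rose Bengal sodium-equivalent autofluorescence. Measurements followed overnight exposure (37C, 5% CO2) of HEK293 cells, 2,000 per well, to 23 nL compound.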

[8] = qHTS assay to test for compound auto fluorescence at 535 nm (green) in HEK293 cells (AID 720680)
[9] = qHTS assay to test for compound auto fluorescence at 460 nm (blue) in HEK293 cell free culture (AID 720681)
Method in brief: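 Test compounds were pinned into cell-free culture medium (DMEM with 10% FBS) and fluorescence was read directly at Ex/Em 405/460 nm. Signals were expressed as fluorescence equivalents of triamterene, with DMSO vehicle as control.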

[10] = qHTS assay to test for compound auto fluorescence at 535 nm (green) in HEK293 cell free culture (AID 720682)
Method in brief: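 No cells present: wells hold DMEM supplemented with 10% FBS, into which compound or vehicle is pinned. Green emission is then recorded (485 nm excitation, 535 nm emission) and scaled to fluorescein.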

[11] = qHTS assay to test for compound auto fluorescence at 590 nm (red) in HEK293 cell free culture (AID 720683)
Method in brief: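 Tox21 10K library compounds were pinned into cell-free DMEM with 10% FBS and fluorescence was read at excitation 540 nm. Activity is expressed as Rose Bengal sodium equivalency.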

[12] = qHTS assay to test for compound auto fluorescence at 460 nm (blue) in HepG2 cell free culture (AID 720685)
Method in brief: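 Compound (23 nL) or DMSO pinned into cell-free MEM with 10% FBS; blue fluorescence read at 405/460 nm excitation/emission, expressed as auto-fluorescence equivalency to triamterene.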

[13] = qHTS assay to test for compound auto fluorescence at 535 nm (green) in HepG2 cell free culture (AID 720686)
[14] = qHTS assay to test for compound auto fluorescence at 460 nm (blue) in HepG2 cells (AID 720687)
Method in brief: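 Cells (2,000/well in MEM with 10% FBS) attached overnight at 37 C, then were exposed to compound or DMSO for 1 hr at 37 C, 5% CO2. Fluorescence read at Ex/Em 405/460 nm, expressed as triamterene-equivalent signal.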

[15] = molecular target: Glucocorticoid receptor (Homo sapiens) (UniProt P04150); assay: qHTS assay to identify small molecule agonists of the glucocorticoid receptor (GR) signaling pathway (AID 720691; active = well fitted activation curve with a large enough effect in the signal ratio in the repeat runs, not every such curve was filed as active; the % refers to the signal ratio)
Glucocorticoid receptor (Homo sapiens), sequence (P04150 whole entry, looked up): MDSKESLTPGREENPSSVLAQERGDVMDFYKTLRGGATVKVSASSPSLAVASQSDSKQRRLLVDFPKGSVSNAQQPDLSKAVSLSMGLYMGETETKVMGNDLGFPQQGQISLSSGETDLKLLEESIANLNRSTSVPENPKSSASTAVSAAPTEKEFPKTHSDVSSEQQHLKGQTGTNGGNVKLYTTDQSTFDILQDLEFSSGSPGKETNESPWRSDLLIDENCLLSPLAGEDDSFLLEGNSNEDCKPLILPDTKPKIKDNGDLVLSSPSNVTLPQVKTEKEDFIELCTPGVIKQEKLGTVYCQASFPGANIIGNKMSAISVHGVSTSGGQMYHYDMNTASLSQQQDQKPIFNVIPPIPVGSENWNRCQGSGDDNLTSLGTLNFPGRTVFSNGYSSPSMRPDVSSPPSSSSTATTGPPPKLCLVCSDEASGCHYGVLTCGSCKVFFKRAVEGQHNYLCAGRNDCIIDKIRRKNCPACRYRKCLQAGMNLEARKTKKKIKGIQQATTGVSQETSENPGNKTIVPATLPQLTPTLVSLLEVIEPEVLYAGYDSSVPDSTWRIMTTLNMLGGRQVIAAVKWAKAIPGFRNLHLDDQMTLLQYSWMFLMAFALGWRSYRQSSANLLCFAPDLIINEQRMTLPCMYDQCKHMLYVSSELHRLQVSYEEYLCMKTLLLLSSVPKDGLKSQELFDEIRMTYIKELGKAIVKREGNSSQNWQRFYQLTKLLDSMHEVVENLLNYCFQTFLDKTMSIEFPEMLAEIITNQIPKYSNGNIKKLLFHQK
Method in brief: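 qHTS in GR-bla HeLa cells: 4 h settling at 37 C/5% CO2, 18 h compound incubation at 37 C, 2 h LiveBLAzer B/G FRET substrate at room temperature, fluorescence intensity measured.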

[16] = molecular target: Glucocorticoid receptor (Homo sapiens) (UniProt P04150); assay: qHTS assay to identify small molecule antagonists of the glucocorticoid receptor (GR) signaling pathway (AID 720692; active = well fitted inhibition curve with a large enough effect in the signal ratio in the repeat runs, not every such curve was filed as active; the % refers to the signal ratio; also: potency is read from the fitted curve at half-maximal effect)
Method in brief: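 Inhibition of glucocorticoid signalling is measured in HeLa cells with a GRE-controlled beta-lactamase reporter; cells are co-treated with compound and 5 nM dexamethasone (final) for 18 h before FRET substrate readout.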

[17] = qHTS assay to identify small molecule antagonists of the glucocorticoid receptor (GR) signaling pathway - cell viability counter screen (AID 720693); also: nearly all actives have a fitted effect of over 55% in size
[18] = qHTS assay for identifying genotoxic compounds that show differential cytotoxicity against isogenic chicken DT40 cell lines with known DNA damage response pathways - Rev3 mutant cell line (AID 743014); also: nearly all actives have a fitted effect of over 55% in size
[19] = qHTS assay to identify small molecule antagonists of the androgen receptor (AR) signaling pathway - cell viability counter screen (AID 743033; also: nearly all actives have a fitted effect of over 45% in size)
[20] = molecular target: Androgen receptor (Homo sapiens) (UniProt P10275); assay: qHTS assay to identify small molecule antagonists of the androgen receptor (AR) signaling pathway (AID 743035; active = well fitted inhibition curve with a large enough effect in the signal ratio in the repeat runs, not every such curve was filed as active; the % refers to the signal ratio; also: potency is read from the fitted curve at half-maximal effect)
Androgen receptor (Homo sapiens), sequence (P10275 whole entry, looked up): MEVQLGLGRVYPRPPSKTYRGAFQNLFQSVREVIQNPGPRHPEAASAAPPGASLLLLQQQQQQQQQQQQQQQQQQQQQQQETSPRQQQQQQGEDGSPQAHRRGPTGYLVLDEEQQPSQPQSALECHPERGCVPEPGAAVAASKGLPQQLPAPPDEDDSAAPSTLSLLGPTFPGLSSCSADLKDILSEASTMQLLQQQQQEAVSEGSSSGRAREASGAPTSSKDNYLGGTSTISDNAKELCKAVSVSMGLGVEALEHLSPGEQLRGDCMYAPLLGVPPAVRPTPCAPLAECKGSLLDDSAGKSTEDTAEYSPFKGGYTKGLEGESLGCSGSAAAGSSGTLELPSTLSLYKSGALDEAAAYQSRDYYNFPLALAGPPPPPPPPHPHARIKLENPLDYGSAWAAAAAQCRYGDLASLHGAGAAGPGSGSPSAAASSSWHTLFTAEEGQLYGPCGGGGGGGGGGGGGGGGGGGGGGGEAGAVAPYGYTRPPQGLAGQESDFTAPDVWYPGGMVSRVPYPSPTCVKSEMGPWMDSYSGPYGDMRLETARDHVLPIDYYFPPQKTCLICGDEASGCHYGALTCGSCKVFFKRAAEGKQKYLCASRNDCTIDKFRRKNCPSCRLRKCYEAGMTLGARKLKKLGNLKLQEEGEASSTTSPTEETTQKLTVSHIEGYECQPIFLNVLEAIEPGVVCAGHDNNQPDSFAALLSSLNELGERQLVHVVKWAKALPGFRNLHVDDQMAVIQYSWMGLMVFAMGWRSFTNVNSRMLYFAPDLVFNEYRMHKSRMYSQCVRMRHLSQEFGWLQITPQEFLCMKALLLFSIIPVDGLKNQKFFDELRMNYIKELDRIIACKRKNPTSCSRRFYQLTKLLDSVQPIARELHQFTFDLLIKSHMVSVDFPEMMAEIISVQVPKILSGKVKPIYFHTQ
Method in brief: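 Beta-lactamase FRET read (2 h RT incubation with LiveBLAzer B/G) following 16 h of compound plus R1881 treatment of AR-UAS-bla HEK293 cells, which had been pre-incubated 4 h at 37C.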

[21] = molecular target: Androgen receptor (Homo sapiens) (UniProt P10275); assay: qHTS assay to identify small molecule agonists of the androgen receptor (AR) signaling pathway (AID 743036; active = well fitted activation curve with a large enough effect in the signal ratio in the repeat runs, with a control signal flat, not every such curve was filed as active; the % refers to the signal ratio)
Method in brief: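 Quantitative HTS of the Tox21 10K library in HEK293 cells bearing a stably integrated UAS-controlled beta-lactamase reporter. Compound exposure lasted 16 h at 37C. Reporter activity was detected by FRET substrate fluorescence after 2 h at room temperature.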

[22] = molecular target: Androgen receptor (Homo sapiens) (UniProt P10275); assay: qHTS assay to identify small molecule agonists of the androgen receptor (AR) signaling pathway using the MDA cell line (AID 743040; also: nearly all actives have a fitted effect of over 20% in size)
Method in brief: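 MDA-kb2 breast carcinoma cells stably carrying an MMTV-driven luciferase reporter (AR- and GR-responsive) were seeded and held 5 h at 37C, 0% CO2, then exposed to compounds in DMSO for 16 h. Luminescence was read 30 min after ONE-Glo addition.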

[23] = molecular target: Androgen receptor (Homo sapiens) (UniProt P10275); assay: qHTS assay to identify small molecule antagonists of the androgen receptor (AR) signaling pathway using the MDA cell line (AID 743042; also: nearly all actives have a fitted effect of over 55% in size)
Method in brief: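 MDA-kb2 cells (human breast carcinoma, stably carrying an MMTV-luciferase reporter responsive to AR and GR) were plated at 3,000 cells/well and preincubated 5 hr at 37C, then given compound plus R1881 agonist for 16 h. ONE-Glo luminescence was read.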

[24] = qHTS assay to identify small molecule antagonists of the thyroid receptor (TR) signaling pathway - cell viability counter screen (AID 743064); also: potency is read from the fitted curve at half-maximal effect; nearly all actives have a fitted effect of over 50% in size
Method in brief: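 Rat GH3 pituitary tumor cells stably expressing two TR response elements driving luciferase were plated, rested 4 h, then dosed with library compounds and T3 (1 nM final). After 23.5 h at 37 °C, CellTiter-Fluor was added for 30 min and fluorescence recorded.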

[25] = test system: thyroid hormone receptor (rat, GH3 cells); assay: qHTS assay to identify small molecule agonists of the thyroid receptor (TR) signaling pathway (AID 743066; calls by dose curve)
[26] = qHTS assay to identify small molecule antagonists of the estrogen receptor alpha (ER-alpha) signaling pathway - cell viability counter screen (AID 743074; calls by dose curve;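 also: HEK293 cells carrying ER-alpha-UAS-bla reporter stimulated with 17beta-estradiol; nearly all actives have a fitted effect of over 45% in size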)
[27] = molecular target: Estrogen receptor (Homo sapiens) (UniProt P03372); assay: qHTS assay to identify small molecule agonists of the estrogen receptor alpha (ER-alpha) signaling pathway (AID 743075; calls by dose curve;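 also: HEK293 GripTite cells with ER-alpha and UAS-driven beta-lactamase reporter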)
Estrogen receptor (Homo sapiens), sequence (P03372 whole entry, looked up): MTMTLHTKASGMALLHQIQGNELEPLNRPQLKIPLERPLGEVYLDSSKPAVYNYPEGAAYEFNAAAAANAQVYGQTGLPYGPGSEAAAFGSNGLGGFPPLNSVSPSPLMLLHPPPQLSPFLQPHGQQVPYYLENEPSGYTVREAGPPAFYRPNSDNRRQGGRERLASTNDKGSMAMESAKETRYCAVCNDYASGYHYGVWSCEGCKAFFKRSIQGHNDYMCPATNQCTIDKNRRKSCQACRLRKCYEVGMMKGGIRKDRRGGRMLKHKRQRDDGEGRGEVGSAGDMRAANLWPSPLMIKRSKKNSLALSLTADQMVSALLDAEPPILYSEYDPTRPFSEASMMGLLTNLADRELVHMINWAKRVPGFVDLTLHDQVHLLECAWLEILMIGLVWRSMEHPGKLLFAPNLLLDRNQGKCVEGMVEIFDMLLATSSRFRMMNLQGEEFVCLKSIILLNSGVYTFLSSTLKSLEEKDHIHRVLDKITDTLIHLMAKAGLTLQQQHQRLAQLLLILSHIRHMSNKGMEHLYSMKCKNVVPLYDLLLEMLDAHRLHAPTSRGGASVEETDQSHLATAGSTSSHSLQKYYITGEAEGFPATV

[28] = qHTS assay to identify small molecule antagonists of the estrogen receptor alpha (ER-alpha) signaling pathway using the BG1 cell line (AID 743080; calls by dose curve;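 also: BG1 cells stimulated with 17beta-estradiol alongside compound; potency is read from the fitted curve at half-maximal effect; nearly all actives have a fitted effect of over 25% in size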)
Method in brief: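 BG1Luc4E2, endogenous ER-alpha, 4xERE-luc; 5 d charcoal-stripped FBS, phenol red free; 24 h plating; cpd + 17beta-estradiol 21.5 h, 37 C/5% CO2; CellTiter-Fluor viability 30 min, then ONE-Glo luciferase 30 min RT.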

Aromatase (Homo sapiens) = Aromatase (Homo sapiens) (UniProt P11511); assay: qHTS assay to identify aromatase inhibitors (AID 743083); also: series mostly up to about 70 µM; nearly all actives have a fitted effect of over 55% in size
Aromatase (Homo sapiens), sequence (P11511 whole entry, looked up): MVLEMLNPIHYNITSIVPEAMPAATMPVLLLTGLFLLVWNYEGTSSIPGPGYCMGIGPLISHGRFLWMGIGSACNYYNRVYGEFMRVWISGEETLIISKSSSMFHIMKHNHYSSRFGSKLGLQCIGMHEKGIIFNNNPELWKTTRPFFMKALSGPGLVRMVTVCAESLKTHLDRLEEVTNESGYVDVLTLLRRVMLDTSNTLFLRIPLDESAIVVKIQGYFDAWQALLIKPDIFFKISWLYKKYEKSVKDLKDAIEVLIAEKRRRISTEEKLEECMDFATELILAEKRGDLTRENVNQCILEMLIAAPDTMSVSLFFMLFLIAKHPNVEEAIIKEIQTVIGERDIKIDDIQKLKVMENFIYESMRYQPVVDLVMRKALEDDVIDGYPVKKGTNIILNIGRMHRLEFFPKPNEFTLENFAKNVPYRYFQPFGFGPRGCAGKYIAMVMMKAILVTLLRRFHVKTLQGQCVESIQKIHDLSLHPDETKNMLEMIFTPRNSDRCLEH

[29] = qHTS assay to identify aromatase inhibitors - cell viability counter screen (AID 743084)
[30] = molecular target: Aryl hydrocarbon receptor (Homo sapiens) (UniProt P35869); assay: qHTS assay to identify small molecule that activate the aryl hydrocarbon receptor (AhR) signaling pathway (AID 743085);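 also: HG2L7.5c1 human HepG2 liver cells with stably integrated DRE-driven firefly reporter; series mostly up to about 70 µM; nearly all actives have a fitted effect of over 15% in size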
Aryl hydrocarbon receptor (Homo sapiens), sequence (P35869 whole entry, looked up): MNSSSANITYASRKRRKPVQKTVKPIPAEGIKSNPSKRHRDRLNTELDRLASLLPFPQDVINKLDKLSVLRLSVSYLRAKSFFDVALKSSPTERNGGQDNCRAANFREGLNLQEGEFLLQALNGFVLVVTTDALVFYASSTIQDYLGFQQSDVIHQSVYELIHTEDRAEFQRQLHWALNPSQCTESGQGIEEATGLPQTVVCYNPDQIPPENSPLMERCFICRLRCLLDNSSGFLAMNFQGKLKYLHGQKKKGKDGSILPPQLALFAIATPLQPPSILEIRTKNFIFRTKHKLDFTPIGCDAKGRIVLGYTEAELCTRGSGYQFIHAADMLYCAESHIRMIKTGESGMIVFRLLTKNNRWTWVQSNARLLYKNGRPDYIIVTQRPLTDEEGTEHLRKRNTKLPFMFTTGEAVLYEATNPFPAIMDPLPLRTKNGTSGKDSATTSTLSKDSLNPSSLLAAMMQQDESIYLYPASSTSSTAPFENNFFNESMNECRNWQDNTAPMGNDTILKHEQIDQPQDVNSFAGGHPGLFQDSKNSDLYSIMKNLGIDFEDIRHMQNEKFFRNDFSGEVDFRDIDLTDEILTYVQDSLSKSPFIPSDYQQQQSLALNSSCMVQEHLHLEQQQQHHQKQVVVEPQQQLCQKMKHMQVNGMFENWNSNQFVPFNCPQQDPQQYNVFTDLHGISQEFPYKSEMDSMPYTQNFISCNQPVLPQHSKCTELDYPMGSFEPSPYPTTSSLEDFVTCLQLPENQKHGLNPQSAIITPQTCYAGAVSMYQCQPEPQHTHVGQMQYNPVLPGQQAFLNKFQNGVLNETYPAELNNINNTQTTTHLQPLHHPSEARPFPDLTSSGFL
Method in brief: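 Compounds were tested in HepG2 hepatocellular carcinoma cells harbouring a stably integrated luciferase gene under control of 20 DREs. Increased reporter signal after 24 h treatment at 37C was taken as AhR activation.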

[31] = qHTS assay to identify small molecule that activate the aryl hydrocarbon receptor (AhR) signaling pathway - cell viability counter screen (AID 743086);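 also: HepG2 liver cells carrying the AhR DRE luciferase reporter; series mostly up to about 70 µM; nearly all actives have a fitted effect of over 45% in size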
Method in brief: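 HepG2-AhR-luc (HG2L7.5c1) cells, 4000/well, were preincubated 5 h at 37C, exposed to compound in qHTS format for 24 hr at 37C, then given CellTiter-Fluor for 30 min; viability was read as fluorescence in the reporter wells.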

[32] = molecular target: Peroxisome proliferator-activated receptor gamma (Homo sapiens) (UniProt P37231); assay: qHTS assay to identify small molecule agonists of the peroxisome proliferator-activated receptor gamma (PPARg) signaling pathway (AID 743094; active = well fitted activation curve with a large enough effect in the signal ratio in the repeat runs, not every such curve was filed as active; the % refers to the signal ratio)
Peroxisome proliferator-activated receptor gamma (Homo sapiens), sequence (P37231 whole entry, looked up): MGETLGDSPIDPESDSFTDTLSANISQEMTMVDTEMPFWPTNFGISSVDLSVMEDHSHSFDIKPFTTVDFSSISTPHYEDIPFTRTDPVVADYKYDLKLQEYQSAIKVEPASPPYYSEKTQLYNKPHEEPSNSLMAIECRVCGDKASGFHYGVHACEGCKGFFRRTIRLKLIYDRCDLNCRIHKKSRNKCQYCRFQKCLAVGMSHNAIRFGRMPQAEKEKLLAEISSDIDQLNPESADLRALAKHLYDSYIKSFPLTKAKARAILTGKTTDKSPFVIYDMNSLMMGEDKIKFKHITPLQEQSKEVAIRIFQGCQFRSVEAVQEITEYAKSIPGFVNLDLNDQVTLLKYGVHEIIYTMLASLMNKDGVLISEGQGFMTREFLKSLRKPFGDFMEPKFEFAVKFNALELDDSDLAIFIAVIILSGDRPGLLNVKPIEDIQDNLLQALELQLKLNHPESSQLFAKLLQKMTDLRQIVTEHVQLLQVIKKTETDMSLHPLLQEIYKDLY
Method in brief: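 Compounds dissolved in DMSO were added to PPARg UAS-bla HEK293H cells for 17 h at 37C, and reporter expression was quantified by fluorescence intensity after 1 h with LiveBLAzer B/G FRET substrate.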

[33] = qHTS assay to test for compound auto fluorescence at 535 nm (green) in HepG2 cells (AID 720675)
[34] = qHTS assay for identifying genotoxic compounds that show differential cytotoxicity against isogenic chicken DT40 cell lines with known DNA damage response pathways - wild type cell line (AID 743012); also: nearly all actives have a fitted effect of over 60% in size
Method in brief: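 First, wild type DT40 cells were plated at 300 per well and equilibrated about 0.5 h at 37 C/5% CO2. Next, compounds in DMSO were added and exposure lasted 40 h. Finally, CellTiter-Glo was added for 30 min at room temperature and luminescence recorded.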

[35] = qHTS assay for identifying genotoxic compounds that show differential cytotoxicity against isogenic chicken DT40 cell lines with known DNA damage response pathways - Rad54/Ku70 mutant cell line (AID 743015); also: nearly all actives have a fitted effect of over 60% in size
[36] = qHTS assay to identify small molecule antagonists of the androgen receptor (AR) signaling pathway using the MDA cell line - cell viability counter screen (AID 743041; also: nearly all actives have a fitted effect of over 45% in size)
Method in brief: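 MDA-kb2 AR-luc human breast carcinoma cells (MMTV-luciferase, AR/GR responsive) were treated with compounds plus R1881 agonist for 16 h at 37 °C. Viability was read as CellTiter-Fluor fluorescence in the same wells as the reporter assay.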

[37] = qHTS assay to identify small molecule antagonists of the thyroid receptor (TR) signaling pathway (AID 743065)
Method in brief: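 GH3.TRE-Luc rat pituitary cells carrying two TR response elements driving luciferase were plated for 4 h, given compound plus 1 nM T3 (final), and incubated 23.5 h at 37 C. ONE-Glo luminescence measured reporter inhibition; CellTiter-Fluor fluorescence tracked cytotoxicity.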

[38] = qHTS assay to identify small molecule antagonists of the estrogen receptor alpha (ER-alpha) signaling pathway using the BG1 cell line - cell viability counter screen (AID 743081)

In the case of `Cc1nnc2n1-c1sc(Br)cc1C(c1ccccc1Cl)=NC2`, the Potency [1] is reported as 23.7 µM (active), the Potency [2] is reported as “inactive” and the Potency [3] is reported as “inactive”. For the same molecule, the Potency [4] was “inactive”, the outcome [5] was “inactive” and the Potency [6] was “inactive”. The outcome [7] was “inactive”, the Potency [8] was “inactive” and the Potency [9] was “inactive”. The Potency [10] was “inactive”, the outcome [11] was “inactive” and the Potency [12] was “inactive”. The Potency [13] was “inactive”, the Potency [14] was “inactive” and the Potency [15] was “inactive”. For the same molecule, the Potency [16] was 10.7 µM (active), the Potency [17] was “inactive” and the Potency [18] was “inactive”. The Potency [19] was “inactive”, the Potency [20] was 8.49 µM (active) and the Potency [21] was “inactive”. For the same molecule, the Potency [22] was “inactive”, the Potency [23] was “inactive” and the Potency [24] was 21.1 µM (active). For the same molecule, the Potency [25] was “inactive”, the Potency [26] was “inactive” and the Potency [27] was “inactive”. For the same molecule, the Potency [28] was 11.9 µM (active), the Potency (Aromatase (Homo sapiens)) was “inactive” and the Potency [29] was “inactive”. The Potency [30] was “inactive”, the Potency [31] was “inactive” and the Potency [32] was “inactive”.

With `Oc1ccc2c3c1O[C@H]1[C@@H](O)C=C[C@H]4[C@H](C2)NCC[C@@]341` the Potency [1] was “inactive”, the Potency [2] was “inactive” and the Potency [3] was “inactive”. For the same molecule, the outcome [5] was “inactive”, the Potency [33] was “inactive” and the Potency [6] was “inactive”. For the same molecule, the Potency [8] was “inactive”, the Potency [9] was “inactive” and the Potency [10] was “inactive”. The outcome [11] was “inactive”, the Potency [12] was “inactive” and the Potency [13] was “inactive”. The Potency [14] was “inactive”, the Potency [17] was “inactive” and the Potency [34] was “inactive”. For the same molecule, the Potency [18] was “inactive”, the Potency [35] was “inactive” and the Potency [19] was “inactive”. For the same molecule, the Potency [36] was “inactive”, the Potency [37] was “inactive” and the Potency [25] was “inactive”. For the same molecule, the Potency [38] was “inactive”, the Potency (Aromatase (Homo sapiens)) was “inactive” and the Potency [29] was “inactive”. The Potency [30] was “inactive” and the Potency [31] was “inactive”.
